# In PubChem BioAssay (NCATS):
# Inconclusive results are not listed. Unmarked numbers belong to inactive results. The source made the active and inactive calls. Calls come from the whole dose curve; as a rule, active = well fitted inhibition curve with a large enough effect; inconclusive = small, poorly fitted or top-dose-only effect; inactive = flat fitted curve, though single readings scatter.
# Test: P-glycoprotein substrates identified in KB-8-5-11 adenocarcinoma cell line, qHTS therapeutic library screen (AID 1346987); note: nearly all actives have a fitted effect of over 65% in size
# Settings: KB-8-5-11 (P-gp overexpressing) viability, CellTiter-Glo, 72 h; series mostly up to 44.5 µM; activity change, negative = cytotoxicity: at the top concentration
# Method in brief: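 Human cervical adenocarcinoma KB-8-5-11 cells, selected in colchicine to over-express P-gp and assayed without it, were exposed for 72 h to titrated compounds. An ATP-based luminescent viability signal gave AC50.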
# % is set by controls: 0 for no effect and ±100 for the full control effect; potency is the fitted concentration of half-maximal effect.
SMILES,Potency,"activity change, negative = cytotoxicity",outcome
COCCNCc1ccc(-c2cc3nccc(Oc4ccc(NC(=O)C5(C(=O)Nc6ccc(F)cc6)CC5)cc4F)c3s2)nc1,4.61 µM (active),–,–
C=CC(C)(C)C12CC3C(=O)N4C(CC5(C(C)(C)C=C)c6ccccc6NC45)C(=O)N3C1Nc1ccccc12 (stereo not given),–,-12% [at 17.3 µM],–
C[N+](C)(CCCCCC[N+](C)(C)C1c2ccccc2-c2ccccc21)C1c2ccccc2-c2ccccc21,–,9.26%,–
CNc1cccc(CCOc2ccc3c(c2)CN(CC(F)(F)F)C(=O)[C@H](CC(=O)O)C3)n1,–,0.263%,–
CN(C)Cc1ccccc1,–,14.4%,–
CCCc1cc(C)n(C)c(=O)c1CN(C)C(=O)c1cc(-c2ccc(N3CCN(C(C)C)CC3)nc2)cc2c1cnn2C(C)C,–,-5.87%,–
CCOC(=O)c1cnc2ccc(-c3cncc(NS(=O)(=O)c4ccccc4)c3)cn12,4.11 µM (active),–,–
COc1cc(N2CCOCC2)ccc1NC(=O)c1csc(-c2cccnc2)n1,11.6 µM (active),–,–
CC1CC(=O)C2=C(C1)C1OC1C1(O)C2C(=O)c2cccc(O)c2C1O (stereo not given),–,–,inactive
O=P(O)(O)C(Sc1ccc(Cl)cc1)P(=O)(O)O,–,6.81%,–
